Five molecules from ChEMBL document CHEMBL1961873, “Compounds: GSK PKIS; Assays: Nanosyn kinase panel” (2012) can be followed below.

Experiment [1] deals with Mast/stem cell growth factor receptor Kit (Homo sapiens) (UniProt P10721). Particulars: at 1 µM.
Experiment [2] relates to Mast/stem cell growth factor receptor Kit (Homo sapiens), P10721 [D816V]. To be noted: at 0.1 µM.
The test system is the same in experiment [3]. Particulars: at 1 µM.
Experiment [4] concerns Mast/stem cell growth factor receptor Kit (Homo sapiens), P10721 [T670I]. Particulars: at 0.1 µM.
Mast/stem cell growth factor receptor Kit (Homo sapiens), P10721 [T670I], sequence (P10721 whole entry T670I): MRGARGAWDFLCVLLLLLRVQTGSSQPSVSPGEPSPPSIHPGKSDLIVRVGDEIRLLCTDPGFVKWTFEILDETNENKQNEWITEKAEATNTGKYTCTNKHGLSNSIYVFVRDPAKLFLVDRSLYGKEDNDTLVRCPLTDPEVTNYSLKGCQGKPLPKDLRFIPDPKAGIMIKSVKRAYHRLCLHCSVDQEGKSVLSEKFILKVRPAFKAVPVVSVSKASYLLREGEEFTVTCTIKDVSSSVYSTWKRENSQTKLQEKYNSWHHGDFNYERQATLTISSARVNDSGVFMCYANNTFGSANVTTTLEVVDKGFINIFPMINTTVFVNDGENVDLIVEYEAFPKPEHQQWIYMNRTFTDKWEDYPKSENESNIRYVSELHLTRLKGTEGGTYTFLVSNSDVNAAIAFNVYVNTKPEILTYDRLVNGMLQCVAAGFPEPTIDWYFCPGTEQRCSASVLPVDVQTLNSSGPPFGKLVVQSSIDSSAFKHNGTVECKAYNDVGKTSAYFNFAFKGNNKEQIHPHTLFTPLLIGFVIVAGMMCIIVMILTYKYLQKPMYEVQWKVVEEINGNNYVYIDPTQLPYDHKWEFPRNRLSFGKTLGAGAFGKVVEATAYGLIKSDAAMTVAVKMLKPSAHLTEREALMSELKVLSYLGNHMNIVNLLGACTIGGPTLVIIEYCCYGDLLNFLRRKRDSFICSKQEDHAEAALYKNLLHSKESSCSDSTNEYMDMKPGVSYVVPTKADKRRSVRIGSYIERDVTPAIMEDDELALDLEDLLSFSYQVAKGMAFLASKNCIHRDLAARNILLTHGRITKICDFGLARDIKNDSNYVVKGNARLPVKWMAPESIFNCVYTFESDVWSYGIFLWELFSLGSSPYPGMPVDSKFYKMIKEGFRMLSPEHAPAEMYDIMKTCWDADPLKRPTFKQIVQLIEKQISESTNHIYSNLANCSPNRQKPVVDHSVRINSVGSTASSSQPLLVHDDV
Experiment [5] has the same test system. To be noted: at 1 µM.
Experiment [6] deals with Mast/stem cell growth factor receptor Kit (Homo sapiens), P10721 [V560G]. Particulars: at 0.1 µM.
Mast/stem cell growth factor receptor Kit (Homo sapiens), P10721 [V560G], sequence (P10721 whole entry V560G): as the sequence (P10721 whole entry T670I) above, with V560G, I670T counted along it
Experiment [7] has the same test system. To be noted: at 1 µM.
Experiment [8] has as its target Tyrosine-protein kinase Lck (Homo sapiens) (UniProt P06239). Particulars: at 0.1 µM.
Experiment [9] shares this target. Particulars: at 1 µM.
Experiment [10] deals with Leukocyte tyrosine kinase receptor (Homo sapiens) (UniProt P29376). To be noted: at 0.1 µM.
Leukocyte tyrosine kinase receptor (Homo sapiens), sequence (P29376 whole entry): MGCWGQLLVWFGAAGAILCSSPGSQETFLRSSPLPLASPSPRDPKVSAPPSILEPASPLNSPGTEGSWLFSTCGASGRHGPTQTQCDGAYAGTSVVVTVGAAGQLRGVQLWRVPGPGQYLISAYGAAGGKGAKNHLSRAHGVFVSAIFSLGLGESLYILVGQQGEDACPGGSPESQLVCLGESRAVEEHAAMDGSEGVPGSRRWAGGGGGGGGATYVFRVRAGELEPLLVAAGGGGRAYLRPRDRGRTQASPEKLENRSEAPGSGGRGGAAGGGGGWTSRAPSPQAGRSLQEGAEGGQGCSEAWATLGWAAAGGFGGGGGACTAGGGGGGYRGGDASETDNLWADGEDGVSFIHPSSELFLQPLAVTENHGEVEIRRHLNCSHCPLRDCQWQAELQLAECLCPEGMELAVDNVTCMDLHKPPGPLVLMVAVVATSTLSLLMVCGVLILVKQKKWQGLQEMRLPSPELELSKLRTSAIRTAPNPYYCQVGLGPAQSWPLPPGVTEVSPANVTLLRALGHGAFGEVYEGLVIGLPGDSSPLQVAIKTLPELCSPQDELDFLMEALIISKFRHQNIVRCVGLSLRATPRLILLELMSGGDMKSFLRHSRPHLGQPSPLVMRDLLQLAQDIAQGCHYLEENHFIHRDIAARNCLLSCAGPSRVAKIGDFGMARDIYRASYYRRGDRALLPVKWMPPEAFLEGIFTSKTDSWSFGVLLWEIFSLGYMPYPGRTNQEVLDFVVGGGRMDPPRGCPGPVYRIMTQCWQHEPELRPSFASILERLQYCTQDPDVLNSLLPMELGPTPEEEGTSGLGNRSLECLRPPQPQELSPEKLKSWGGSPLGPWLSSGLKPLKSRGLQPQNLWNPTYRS
Experiment [11] has the same target. Particulars: at 1 µM.
For experiment [12], the target named is Tyrosine-protein kinase Lyn (Homo sapiens) (UniProt P07948). Particulars: at 0.1 µM.
Tyrosine-protein kinase Lyn (Homo sapiens), sequence (P07948 2-512 limits assumed): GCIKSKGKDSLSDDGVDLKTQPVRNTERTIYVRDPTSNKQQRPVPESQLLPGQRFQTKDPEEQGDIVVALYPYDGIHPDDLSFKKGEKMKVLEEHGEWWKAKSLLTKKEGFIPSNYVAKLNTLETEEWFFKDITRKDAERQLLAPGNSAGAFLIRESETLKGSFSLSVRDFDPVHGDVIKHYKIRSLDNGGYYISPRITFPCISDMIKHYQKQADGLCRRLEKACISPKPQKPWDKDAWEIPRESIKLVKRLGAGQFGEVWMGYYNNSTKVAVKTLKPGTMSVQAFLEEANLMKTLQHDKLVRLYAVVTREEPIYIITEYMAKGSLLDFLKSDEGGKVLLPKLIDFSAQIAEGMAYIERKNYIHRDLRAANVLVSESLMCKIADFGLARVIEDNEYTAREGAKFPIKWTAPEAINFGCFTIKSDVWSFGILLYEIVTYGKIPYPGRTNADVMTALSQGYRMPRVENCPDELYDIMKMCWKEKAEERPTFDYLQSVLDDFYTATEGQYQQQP
For experiment [13] the target is unchanged. To be noted: at 1 µM.
For experiment [14] the target is unchanged. To be noted: at 0.1 µM. This is another data set of the same source.
The target is the same in experiment [15]. To be noted: at 1 µM. This is another data set of the same source.
For experiment [16], the target named is T1, Tyrosine-protein kinase Mer (Homo sapiens) (UniProt Q12866).
T1 sequence (whole entry): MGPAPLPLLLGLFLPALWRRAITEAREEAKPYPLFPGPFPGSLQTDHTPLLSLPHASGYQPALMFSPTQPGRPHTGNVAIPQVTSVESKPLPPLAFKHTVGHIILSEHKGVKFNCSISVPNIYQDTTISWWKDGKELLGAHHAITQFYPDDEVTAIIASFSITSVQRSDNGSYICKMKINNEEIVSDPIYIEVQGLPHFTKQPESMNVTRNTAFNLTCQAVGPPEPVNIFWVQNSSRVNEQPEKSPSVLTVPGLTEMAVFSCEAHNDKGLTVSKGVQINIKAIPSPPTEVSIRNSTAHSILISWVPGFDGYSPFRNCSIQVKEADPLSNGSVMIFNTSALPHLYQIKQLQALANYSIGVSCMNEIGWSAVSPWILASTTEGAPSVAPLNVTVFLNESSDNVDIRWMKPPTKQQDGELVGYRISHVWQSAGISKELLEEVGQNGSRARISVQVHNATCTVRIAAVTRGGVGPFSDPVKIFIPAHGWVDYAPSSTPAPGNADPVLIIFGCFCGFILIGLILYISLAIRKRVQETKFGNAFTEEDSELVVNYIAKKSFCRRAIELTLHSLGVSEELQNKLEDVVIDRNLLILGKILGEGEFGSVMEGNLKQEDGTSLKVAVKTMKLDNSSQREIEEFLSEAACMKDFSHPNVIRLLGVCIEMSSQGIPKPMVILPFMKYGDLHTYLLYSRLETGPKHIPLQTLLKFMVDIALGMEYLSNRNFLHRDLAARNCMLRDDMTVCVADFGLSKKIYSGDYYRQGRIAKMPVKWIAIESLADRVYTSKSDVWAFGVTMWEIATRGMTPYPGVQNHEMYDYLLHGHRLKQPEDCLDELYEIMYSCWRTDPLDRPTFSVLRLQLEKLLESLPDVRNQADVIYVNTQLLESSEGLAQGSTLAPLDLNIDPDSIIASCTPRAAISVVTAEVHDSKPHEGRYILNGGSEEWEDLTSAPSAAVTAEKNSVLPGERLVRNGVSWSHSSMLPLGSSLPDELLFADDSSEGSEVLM
To be noted: at 0.1 µM.

Experiment [17] deals with T1, Tyrosine-protein kinase Mer (Homo sapiens). Particulars: at 1 µM.
For experiment [18], the target named is Hepatocyte growth factor receptor (Homo sapiens) (UniProt P08581). Particulars: at 0.1 µM.
Hepatocyte growth factor receptor (Homo sapiens), sequence (P08581 whole entry): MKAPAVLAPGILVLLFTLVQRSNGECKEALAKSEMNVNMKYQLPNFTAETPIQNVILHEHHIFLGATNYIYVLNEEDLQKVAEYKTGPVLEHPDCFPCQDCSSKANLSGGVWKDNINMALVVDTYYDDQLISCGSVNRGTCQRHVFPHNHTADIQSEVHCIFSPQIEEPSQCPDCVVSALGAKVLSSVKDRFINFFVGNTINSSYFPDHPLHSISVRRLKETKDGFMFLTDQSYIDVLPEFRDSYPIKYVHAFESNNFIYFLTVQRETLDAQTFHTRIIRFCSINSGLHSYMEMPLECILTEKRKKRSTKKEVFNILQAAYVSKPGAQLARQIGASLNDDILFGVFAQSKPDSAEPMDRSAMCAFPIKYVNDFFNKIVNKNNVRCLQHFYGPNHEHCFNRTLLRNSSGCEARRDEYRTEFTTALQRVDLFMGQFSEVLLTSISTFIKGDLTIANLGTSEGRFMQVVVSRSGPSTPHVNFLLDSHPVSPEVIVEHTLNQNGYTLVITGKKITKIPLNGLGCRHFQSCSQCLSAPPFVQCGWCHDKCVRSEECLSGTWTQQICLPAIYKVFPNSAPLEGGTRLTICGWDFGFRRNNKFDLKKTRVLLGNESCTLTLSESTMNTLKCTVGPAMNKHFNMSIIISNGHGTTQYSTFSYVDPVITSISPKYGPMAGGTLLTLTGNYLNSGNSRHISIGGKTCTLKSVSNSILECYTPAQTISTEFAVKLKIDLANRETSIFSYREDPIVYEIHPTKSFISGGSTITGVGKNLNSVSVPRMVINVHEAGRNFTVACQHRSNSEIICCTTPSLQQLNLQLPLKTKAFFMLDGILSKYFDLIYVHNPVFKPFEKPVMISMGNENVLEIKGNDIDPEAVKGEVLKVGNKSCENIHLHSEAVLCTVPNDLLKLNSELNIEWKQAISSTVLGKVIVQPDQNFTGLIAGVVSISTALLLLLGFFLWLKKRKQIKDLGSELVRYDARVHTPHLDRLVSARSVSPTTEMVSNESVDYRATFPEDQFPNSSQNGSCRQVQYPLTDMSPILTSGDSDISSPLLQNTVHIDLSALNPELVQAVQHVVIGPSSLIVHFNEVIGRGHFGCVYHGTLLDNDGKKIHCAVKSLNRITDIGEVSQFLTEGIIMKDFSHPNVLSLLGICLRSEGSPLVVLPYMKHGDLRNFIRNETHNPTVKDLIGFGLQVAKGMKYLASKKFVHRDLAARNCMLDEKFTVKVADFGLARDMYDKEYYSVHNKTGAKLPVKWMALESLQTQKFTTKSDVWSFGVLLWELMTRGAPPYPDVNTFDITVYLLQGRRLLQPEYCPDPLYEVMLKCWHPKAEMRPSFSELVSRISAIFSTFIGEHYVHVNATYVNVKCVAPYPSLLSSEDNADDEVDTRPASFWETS
For experiment [19] the target is unchanged. To be noted: at 1 µM.
In experiment [20] the target is T2, Muscle, skeletal receptor tyrosine-protein kinase (Homo sapiens) (UniProt O15146).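 Further: values are mean inhibition of MuSK from the GSK PKIS kinase screening panel.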
T2 sequence (whole entry): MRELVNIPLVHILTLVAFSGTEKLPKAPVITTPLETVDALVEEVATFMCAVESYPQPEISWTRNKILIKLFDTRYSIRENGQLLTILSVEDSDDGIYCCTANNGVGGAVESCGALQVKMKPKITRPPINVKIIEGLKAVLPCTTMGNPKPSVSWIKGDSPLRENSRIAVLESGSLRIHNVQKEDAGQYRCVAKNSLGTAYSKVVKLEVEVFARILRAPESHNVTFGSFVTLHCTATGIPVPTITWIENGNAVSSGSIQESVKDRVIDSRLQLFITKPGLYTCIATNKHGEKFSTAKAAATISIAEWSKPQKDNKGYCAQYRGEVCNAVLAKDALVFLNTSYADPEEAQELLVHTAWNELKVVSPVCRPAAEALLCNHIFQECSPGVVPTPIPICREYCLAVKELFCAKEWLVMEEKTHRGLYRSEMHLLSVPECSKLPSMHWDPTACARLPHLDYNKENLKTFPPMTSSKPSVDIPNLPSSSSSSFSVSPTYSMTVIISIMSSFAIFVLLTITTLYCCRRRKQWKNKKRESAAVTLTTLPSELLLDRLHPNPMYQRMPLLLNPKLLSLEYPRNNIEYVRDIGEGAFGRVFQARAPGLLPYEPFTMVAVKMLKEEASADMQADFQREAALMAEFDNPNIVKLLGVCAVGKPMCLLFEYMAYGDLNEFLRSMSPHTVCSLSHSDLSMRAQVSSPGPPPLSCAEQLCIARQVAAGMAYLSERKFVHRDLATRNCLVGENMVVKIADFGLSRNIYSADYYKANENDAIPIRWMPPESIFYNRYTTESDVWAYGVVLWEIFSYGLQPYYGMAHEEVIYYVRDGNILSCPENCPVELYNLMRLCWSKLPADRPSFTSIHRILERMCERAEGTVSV
To be noted: at 0.1 µM.

Mast/stem cell growth factor receptor Kit (Homo sapiens), P10721 [D816V], sequence (P10721 whole entry D816V): as the sequence (P10721 whole entry T670I) above, with I670T, D816V counted along it
Mast/stem cell growth factor receptor Kit (Homo sapiens), sequence (P10721 whole entry): as the sequence (P10721 whole entry T670I) above, with I670T counted along it
Tyrosine-protein kinase Lck (Homo sapiens), sequence (P06239 2-509 limits assumed): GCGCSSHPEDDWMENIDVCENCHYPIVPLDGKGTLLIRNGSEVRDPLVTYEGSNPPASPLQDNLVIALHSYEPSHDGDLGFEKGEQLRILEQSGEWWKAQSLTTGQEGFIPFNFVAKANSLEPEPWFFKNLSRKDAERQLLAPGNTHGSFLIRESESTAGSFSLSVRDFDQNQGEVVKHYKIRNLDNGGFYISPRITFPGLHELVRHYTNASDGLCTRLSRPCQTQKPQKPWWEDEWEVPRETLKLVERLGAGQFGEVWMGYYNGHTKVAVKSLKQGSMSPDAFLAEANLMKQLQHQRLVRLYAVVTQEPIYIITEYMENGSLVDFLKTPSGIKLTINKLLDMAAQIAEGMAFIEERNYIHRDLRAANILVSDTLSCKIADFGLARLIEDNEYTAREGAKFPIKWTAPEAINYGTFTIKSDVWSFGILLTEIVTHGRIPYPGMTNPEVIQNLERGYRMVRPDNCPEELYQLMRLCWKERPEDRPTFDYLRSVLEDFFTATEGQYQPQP

Take `COc1cc(/C=N/Nc2ncnc3[nH]ncc23)ccc1O`: the inhibition (as a rule, the drop in the measured response relative to a control, in per cent) in [1] stood at 49.4%; in experiment [2] it was 8.85%; in experiment [3] it was 12.9%; in [4], 0.9%; in experiment [5], 7.67%; in experiment [6], 1.4%. The inhibition in experiment [7] stood at 6.17%; in experiment [8], 12.5%; in [9], 54.7%; in [10], 4.08%; in [11] it was 12.2%; in experiment [12], 16.8%. Besides, the inhibition was found to be 63.9% in experiment [13]; 12.6% in experiment [14]; 59.6% in [15]; 1.2% in experiment [16]; 9.92% in experiment [17]; 1.87% in [18]. The inhibition in [19] is 14.9%; in experiment [20], 5.09%.

On to `CCn1c(-c2nonc2N)nc2c(C#CC(C)(C)O)nc(OC[C@H](N)c3ccccc3)cc21`, for which the inhibition was 1.58% in [1]; 1.78% in experiment [2]; 10% in experiment [3]; 0.36% in experiment [4]; 0.72% in experiment [5]; 3.28% in [6]. In addition, the inhibition is -0.5% in [7]; 2.85% in experiment [8]; 3.65% in experiment [9]; 5.32% in experiment [10]; 17.1% in [11]; 4.19% in experiment [12]. For the same molecule, the inhibition in [13] stood at 4.52%; in [14] it was 2.36%; in experiment [15], 4.2%; in experiment [16] it was 5.78%; in experiment [17], 3.59%; in [18] it was 6.32%. Also, the figures for the inhibition in experiment [19] and in [20] were 1.76% and 0.54%, respectively.

Consider `CC(=O)NCc1cccc(C#Cc2cncnc2Nc2ccc(OCc3cccc(F)c3)c(Cl)c2)c1`, for which the inhibition in [1] was 0.4%; in experiment [2], -2.07%; in [3] it was -2.37%; in [4] it was 1.52%; in experiment [5], 1.39%; in [6], 1.82%. Further, the inhibition is -0.41% in experiment [7]; 0.34% in [8]; 1.6% in experiment [9]; 1.56% in [10]; 0.67% in experiment [11]; -0.07% in experiment [12]. Moreover, the inhibition is -0.62% in [13]; -0.59% in experiment [14]; -1.18% in experiment [15]; 0.61% in experiment [16]; 2.93% in [17]; 4.9% in experiment [18]. Also, the inhibition in experiment [19] was 1.83%; in experiment [20] it was -0.6%.

Take `COc1ccc(CNC(=O)c2ccc(-c3cc(-c4nnc(C)o4)ccc3C)cc2)cc1`: the inhibition in [1] is 6.51%; in [2] it was -5.34%; in experiment [3] it was 4.89%; in experiment [4], 2.12%; in [5], 3.18%; in experiment [6] it was 4.68%. In addition, the inhibition turned out to be 4.58% in experiment [7]; 0.44% in [8]; 3.44% in experiment [9]; 1.41% in [10]; 4.21% in experiment [11]; 4.62% in [12]. For the same molecule, the inhibition in experiment [13] is 7.5%; in [14] it was 2.67%; in experiment [15], 7.12%; in experiment [16], 3.37%; in experiment [17], 3.49%; in experiment [18] it was 11.8%. Further, the inhibition was found to be 10.3% in experiment [19] and 3.25% in [20].

As for `COc1cccc(-c2c[nH]c3c(N/N=C/c4ccncc4)ncnc23)c1`, the inhibition in experiment [1] came to 88%; in experiment [2], 8.75%; in [3], 38.7%; in experiment [4], 7.21%; in experiment [5] it was 51.1%; in experiment [6], 4.19%. The inhibition in experiment [7] worked out at 19.6%; in experiment [8] it was 35.1%; in experiment [9] it was 82%; in experiment [10], 3.15%; in experiment [11] it was 2.09%; in experiment [12], 40.1%. Besides, the inhibition amounted to 83.3% in experiment [13]; 33.8% in experiment [14]; 81.8% in experiment [15]; 2.09% in experiment [16]; 15.7% in experiment [17]; 4.89% in [18]. In addition, the inhibition came to 27.3% in experiment [19] and 13.4% in experiment [20].
